Screening results from PubChem.
Hits are enriched below; roughly 6.2% of the tested compounds scored in any of these assays.
AHR activator = activates the human aryl hydrocarbon receptor | AHR-responsive luciferase reporter cells, luminescence | activation, % at 5 µM | hit rate 2.5% among 320,000 | AID 2796; in the data active = activation above about 47%;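 also: 0% = vehicle wells and 100% = reference agonist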
Target sequence (P35869 whole entry, looked up): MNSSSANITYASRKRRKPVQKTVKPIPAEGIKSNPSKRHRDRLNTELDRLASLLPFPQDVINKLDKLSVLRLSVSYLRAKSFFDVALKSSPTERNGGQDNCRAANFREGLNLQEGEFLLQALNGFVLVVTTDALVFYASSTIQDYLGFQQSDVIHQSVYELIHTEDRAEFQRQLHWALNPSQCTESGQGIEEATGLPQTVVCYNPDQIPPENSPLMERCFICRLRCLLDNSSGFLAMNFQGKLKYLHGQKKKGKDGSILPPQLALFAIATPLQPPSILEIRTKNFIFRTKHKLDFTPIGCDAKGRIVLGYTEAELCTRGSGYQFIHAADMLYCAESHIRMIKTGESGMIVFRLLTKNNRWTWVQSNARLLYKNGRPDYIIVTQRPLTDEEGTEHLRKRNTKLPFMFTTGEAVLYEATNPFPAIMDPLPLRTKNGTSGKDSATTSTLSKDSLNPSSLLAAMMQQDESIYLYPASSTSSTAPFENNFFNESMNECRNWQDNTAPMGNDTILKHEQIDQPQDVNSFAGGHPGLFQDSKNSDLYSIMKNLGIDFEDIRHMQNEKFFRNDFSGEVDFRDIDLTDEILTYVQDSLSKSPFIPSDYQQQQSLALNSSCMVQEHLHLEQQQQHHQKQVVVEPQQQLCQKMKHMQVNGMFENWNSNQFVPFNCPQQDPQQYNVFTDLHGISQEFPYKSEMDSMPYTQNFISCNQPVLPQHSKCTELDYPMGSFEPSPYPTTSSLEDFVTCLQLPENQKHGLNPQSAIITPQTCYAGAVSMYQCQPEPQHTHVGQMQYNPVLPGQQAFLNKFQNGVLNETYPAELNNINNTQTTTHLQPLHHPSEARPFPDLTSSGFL
AI-2 QS mod = modulators of Vibrio harveyi AI-2 quorum sensing system. hit rate 0.4% among 300,000. Vibrio harveyi JMH597 AI-2 luminescence/OD600 ratio, 9 h; hits give low values; strain lacks LuxN and CqsS sensors; 0 = neutral-control median. activity change, % at 7.5 µM; in the data active = activity change below about -75%, passing the limit was not always enough;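 also: luminescence divided by OD600 gain over 9 h not by final OD600 alone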
NR3A LBD binder = modulators (binders) of human NR3A ligand-binding domain | NR3A LBD differential scanning fluorimetry, Tm shift; 0% = protein alone, 100% = glycine-bound protein | Tm shift relative to glycine control, % at 25 µM | hit rate 2.5% among 340,000;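 active = melting temperature shift of at least 10% of the positive control shift, at one fixed dose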
NTR1 agonist = NTR1 (human) agonism. P30989. NTR1-U2OS beta-arrestin-GFP spot imaging, agonist mode. activation, % at 20 µM. hit rate 0.17% among 330,000;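 active = activation at or above 40% of the spot to cytoplasm intensity ratio, with at least 20 cells analyzed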;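 also: 0% = DMSO without peptide and 100% = 100 nM NTR1 peptide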
SUMO Mot1 rescue = inhibitors of SUMOylation pathway: yeast Mot1-301 growth rescue; S. cerevisiae Mot1-301 growth rescue, ATP luminescence, 38.5C; percent above DMSO median, 100 means doubled; growth rescue, % at 18.8 µM; hit rate 1% among 320,000;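 active = every valid replicate shows activation above 250% relative to neutral control wells; inactive = the rest, any valid replicate at or below 250%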;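 also: OY570 slx delta 5 strain wells were the positive control but not used for scaling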
Cardio protect = myocardial damage modulation in H9c2 cells; H9c2 cardiomyocytes, H2O2 injury protection, ATPLite, 2 h; protection from H2O2 cell death, % at 20 µM; hit rate 0.63% among 360,000;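 active = compounds giving at least 50% protection of heart cells from peroxide-induced death in the single-dose screen, raw or plate-pattern-corrected value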;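 also: 0% = DMSO wells with peroxide and 100% = DMSO wells without peroxide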
Starred values were filed as active, the others as inactive.

How did CC=Cc1cc(OC)c2c(c1)C(C)C(c1ccc(O)c(OC)c1)O2 (stereo unspecified) do in these assays?
NR3A LBD binder: -8; Cardio protect: -12

What do the screens show for `Cc1cc(C)n(-c2ccc(C(=O)Nc3cccc(S(=O)(=O)N(C)C)c3)cc2)n1`?
AHR activator: -3; AI-2 QS mod: 12; NR3A LBD binder: 3; NTR1 agonist: 3; SUMO Mot1 rescue: 58; Cardio protect: -13

How did Cc1cc(C)c(C)c(N=Nc2nc3ccccc3n2C)c1C do in these assays?
AHR activator: 42; AI-2 QS mod: 4; NR3A LBD binder: 19*; NTR1 agonist: 8; SUMO Mot1 rescue: 9; Cardio protect: -11

Results for CCOc1ccc(N(CC(=O)Nc2c(C)cc(C)cc2C)C2=NC3CS(=O)(=O)CC3S2)cc1 (stereo unspecified) ?
Cardio protect: 4

What do the screens show for `COc1cccc(-c2nn(C)c3sc(C(=O)N4CCOCC4)cc23)c1`?
AHR activator: 58*; AI-2 QS mod: -4; NR3A LBD binder: -1; NTR1 agonist: 0; SUMO Mot1 rescue: -19; Cardio protect: 32

Results for CC1=NN(C(N)=S)C(=O)C1N=Nc1cccc([N+](=O)[O-])c1 (stereo unspecified) ?
AHR activator: 63*; AI-2 QS mod: 23; NR3A LBD binder: -1; NTR1 agonist: 0; SUMO Mot1 rescue: 134; Cardio protect: -2

What do the screens show for `O=C1NC(Cc2ccccc2)c2nc3ccc(Br)cc3c(=O)n2-c2cc(Cl)ccc21` (stereo unspecified)?
AHR activator: 3; NTR1 agonist: -1; SUMO Mot1 rescue: -22

Results for N/C(=N\OC(=O)c1ccc(Cl)cc1Cl)c1ccccc1 ?
AHR activator: 82*; AI-2 QS mod: 4; NR3A LBD binder: -24; NTR1 agonist: 7; SUMO Mot1 rescue: -13; Cardio protect: -18

How did COc1ccc(/C=C2/SC(=S)N(NS(=O)(=O)c3ccccc3)C2=O)cc1 do in these assays?
AHR activator: -1; AI-2 QS mod: 60; NR3A LBD binder: -5; NTR1 agonist: 1; SUMO Mot1 rescue: -2; Cardio protect: -6

How did COc1ccccc1OCCCCOc1ccccc1C(C)=O do in these assays?
AHR activator: 37; AI-2 QS mod: 16; NR3A LBD binder: -8; NTR1 agonist: 2; SUMO Mot1 rescue: -22; Cardio protect: -14

What do the screens show for `COCc1c(C(=O)Nc2nc(C)cs2)oc2ccccc12`?
AHR activator: 14; AI-2 QS mod: 10; NR3A LBD binder: 0; NTR1 agonist: 2; SUMO Mot1 rescue: 6; Cardio protect: 1

Results for CC(=O)Nc1ccc(C=NNc2ccc(S(=O)(=O)Nc3ccccc3C(=O)O)cc2[N+](=O)[O-])cc1 ?
AHR activator: -2; NR3A LBD binder: 22*; NTR1 agonist: -2; SUMO Mot1 rescue: 11; Cardio protect: -5

What do the screens show for `CCOC(=O)c1c(C)n(C)c2ccc(OC)c(NC(=O)CCN3CCSCC3)c12`?
AHR activator: 65*; AI-2 QS mod: 9; NR3A LBD binder: 0; NTR1 agonist: -1; SUMO Mot1 rescue: -5; Cardio protect: 2

How did Cc1c(Cc2ccc3c(c2)OCO3)sc(NC(=O)C2CC2)c1C(N)=O do in these assays?
AHR activator: 0; AI-2 QS mod: 18; NR3A LBD binder: 0; NTR1 agonist: 1; SUMO Mot1 rescue: -2; Cardio protect: -4

How did COc1cc2cc(C(=O)Nc3ccccc3)c(N)nc2cc1OC do in these assays?
AHR activator: 48*; AI-2 QS mod: 11; NR3A LBD binder: 2; NTR1 agonist: 0; SUMO Mot1 rescue: 2; Cardio protect: 35

What do the screens show for `CCNC(=S)N/N=C/c1c(Cl)cccc1Cl`?
AHR activator: 6; AI-2 QS mod: 27; NR3A LBD binder: -1; NTR1 agonist: -2; SUMO Mot1 rescue: 65; Cardio protect: -5

Results for CC(C)OC(=O)N(C)C[C@@H]1OCc2cnnn2CCCC(=O)N([C@@H](C)CO)C[C@H]1C ?
Cardio protect: -3

What do the screens show for `CCOc1ccc(OCCOCCOc2ccccc2Cl)cc1`?
AHR activator: 8; AI-2 QS mod: -4; NR3A LBD binder: 18*; NTR1 agonist: 2; SUMO Mot1 rescue: 4; Cardio protect: -6
